Results: PubChem BioAssay (NCATS)
Inconclusive results are not listed. The source made the active and inactive calls. Calls follow the shape of the dose curve; as a rule, active = well fitted activation curve with a large enough effect; inconclusive = small, poorly fitted or top-dose-only effect; inactive = flat fitted curve, though single readings scatter.

test: Cellular Toxicity (caspase-3) H-4-II-E (AID 663); conditions: H-4-II-E rat hepatoma, scaled: DMSO 0%, 100 µM tamoxifen 100%; series mostly up to 92.2 µM;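 also: cells exposed to compound for 16 hr before readout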
Excerpt: NIH Chemical Genomics Center [NCGC]
NIH Molecular Libraries Screening Centers Network [MLSCN]
National Institutes of Environmental Health Sciences [NIEHS]
National Toxicology Program [NTP]
We have developed a 1536-well cell-based assay for quantitative high throughput screening (qHTS) against a number of cell lines to determine in vitro caspase 3/7 of small molecules. This particular assay uses the H-4-II-E cell line which is derived from rat hepatoma.
NCGC Assay Protocol Summary:
The Caspase-Glo 3/7 assay (Promega) is a homogeneous method to measure caspase-3 and caspase-7 activities in cultured cells. The quantitation of caspase 3/7 activity is based on the cleavage of a peptide-aminoluciferin substrate. After caspase cleaves the substrate the free aminoluciferin is liberated and serves as the substrate of luciferase, which generates the light. The luminescent signal is proportional to amount of caspase 3/7 activity present.
Using the Caspase-Glo 3/7 assay, the amount of caspase 3/7 activity was measured in the H-4-II-E cell line with complete culture medium following compound treatment for 16 hours. The assay was performed in opaque white 1536-well plates. In the screen, tamoxifen and doxorubicin were used as positive controls. Library compounds were measured for their ability to cause the activation of caspase 3/7 in the cell line, as reflected by an increase in luminescence signal, in a concentration-dependent manner. Data were normalized to the controls for basal activity (DMSO only) and 100% stimulation (100 uM tamoxifen). AC50 values were determined from concentration-response data modeled with the standard Hill equation.
qHTS protocol for caspase 3/7 assay in H-4-II-E cells
[Step] [Parameter] [Value] [Description]
1. Reagent; 5 uL; 1500 H-4-II-E cells/well
2. Time; 5 hr; 37 °C incubation
4. Controls; 23 nL; Tamoxifen 0.23 uM to 100 uM & Doxorubicin 7.0 pM to 100 uM
5. Time; 16 hr; 37 °C incubation
6. Reagent; 5 uL; Caspase-Glo 3/7 reagent
7. Time; 20 min; Room Temperature
8. Detection; Luminescence; Viewlux plate reader
Keywords: caspase 3/7, apoptosis, H-4-II-E cell line, luminescence, NTPHTS, NTPHTS_NCGC, NIEHS, EPA, DSSTox, MLSMR, MLSCN, NIH Roadmap, qHTS, NCGC

SMILES | outcome
CC1=C2[C@@H]([C@H](C)CC[C@H]2/C=C(\C)C(=O)O)[C@H](O)C1 | inactive
CCCCCCCC(=O)O | inactive
O=C(O)CCC(=O)C(=O)O | inactive
IC(I)I | inactive
CCOc1ccc2c(c1)C(C)=CC(C)(C)N2 | inactive
CCCCC/C=C\C/C=C\CCCCCCCC(=O)O | inactive
O=S(=O)(O)O | inactive
CC(C)=O | inactive
CC1=C(/C=C/C(C)=C/C=C/C(C)=C/CO)C(C)(C)CCC1 | inactive
CC(O)CO (centres undefined) | inactive
Nc1ccn([C@H]2CS[C@@H](CO)O2)c(=O)n1 | inactive
CCCCCCCC/C=C\CCCCCCCC(=O)O | inactive
Cc1ccccc1 | inactive
CCOC(C)=O | inactive
